CYP2C19 activ – activators of human cytochrome P450 2C19; P33261; recombinant CYP2C19, luciferin-H EGE luminescence; active compounds read high; 0 = fully inhibited enzyme, 1 = untreated enzyme; activation factor at 5 µM; 96,000 tested, under 10 active; AID 1025;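 active = activation factor of at least 2 at 5 µM in the primary screen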
CYP2C19 inh – inhibitors of human CYP2C19; inhibition, % at 5 µM; hit rate 21% among 96,000; CYP2C19 Supersomes, luciferin-H EGE luminescence, 30 min;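 active = CYP2C19 inhibition above a set limit at 5 µM in the primary screen, cut at about 50% in these data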
CYP2C9 activ – activators of human CYP2C9; AID 1024; recombinant CYP2C9, luciferin-H conversion, luminescence; active compounds read high; factor 1 = untreated enzyme, 0 = blocked; P11712; activation factor at 5 µM; hit rate 1.4% among 96,000;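 active = activation factor of 2 or more for CYP2C9 at a 5 µM dose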
Target sequence (P11712 whole entry, looked up): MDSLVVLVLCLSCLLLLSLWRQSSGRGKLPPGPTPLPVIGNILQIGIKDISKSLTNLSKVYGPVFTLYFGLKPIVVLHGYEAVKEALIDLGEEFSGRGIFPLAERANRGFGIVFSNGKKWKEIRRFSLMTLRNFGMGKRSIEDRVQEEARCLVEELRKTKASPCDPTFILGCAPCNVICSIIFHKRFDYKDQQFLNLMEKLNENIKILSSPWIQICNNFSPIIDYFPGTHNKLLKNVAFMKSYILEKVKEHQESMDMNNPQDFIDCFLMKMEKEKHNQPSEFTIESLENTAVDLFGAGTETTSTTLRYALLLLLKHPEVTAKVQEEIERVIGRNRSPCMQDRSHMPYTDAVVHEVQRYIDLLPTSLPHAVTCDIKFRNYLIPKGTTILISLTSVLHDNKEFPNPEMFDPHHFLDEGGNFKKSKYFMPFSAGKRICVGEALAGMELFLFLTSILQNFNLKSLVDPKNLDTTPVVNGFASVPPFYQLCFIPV
CYP2C9 inh – inhibitors of human CYP2C9 | P11712 | CYP2C9 Supersomes, luciferin-H conversion, luminescence | inhibition, % at 5 µM | hit rate 20% among 96,000;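 active = blocking of liver enzyme CYP2C9 beyond about 50% at 5 µM, limit read from the data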
Cav3 T inh – human Cav3.2 channel inhibition, primary screen; AID 449739; O95180; hit rate 4% among 100,000; Cav3.2-expressing cells, Fluo-4 calcium fluorescence FDSS; active compounds read low; B-score at 10 µM;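 active = single-dose well whose peak fluorescence ratio is a statistical outlier from its plate by either plate-standardised score or position-corrected B-score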
Each line names hits and unclear results; the compound was inactive in the other large screens. Compounds with a hit are over-represented: about 27% of the library has one in this group of screens.

O=C(Oc1cccc(NC(=O)c2ccccc2Cl)c1)c1ccc([N+](=O)[O-])cc1	none
Cc1ccc(NC(=O)c2oc3ccccc3c2NC(=O)c2ccc3c(c2)OCO3)cc1	CYP2C9 inh 51
O=C(Nc1ccc2c(c1)CCC2)c1cc(S(=O)(=O)N2CCN(c3ccccc3)CC2)ccc1Cl	CYP2C9 inh 56
Cc1ccc(O)c(-c2cc(C(=O)NCc3ccncc3)[nH]n2)c1	CYP2C19 inh 74.7, CYP2C9 inh 96.2
O=C(CCCOc1ccc(Cl)cc1Cl)n1nnc2ccccc21	none (no result: CYP2C19 activ, CYP2C19 inh, CYP2C9 activ, CYP2C9 inh)
Cc1cccc(C(=O)Nc2onc(C)c2C#N)c1	none
Cc1ccc(C(=O)N2CCSCC2)cc1	none
COC(=O)c1cccc(NC(=O)C2COc3ccccc3O2)c1C (centres undefined)	CYP2C19 inh 64
CCOC(=O)N1CCC(N2C(=O)c3ccccc3C2Nc2ccccc2C)CC1 (centres undefined)	CYP2C19 inh 64.7, CYP2C9 inh 79.9
CCNC(=O)C1CC(=O)N(c2ccc(Br)cc2)C1 (centres undefined)	CYP2C19 inh 70.3
Cc1cc(NC(=O)CSc2nnc(-c3cccnc3)n2C2CCCCC2C)no1 (centres undefined)	none
COC(=O)c1cccnc1-n1c(=O)c2cccnc2n(Cc2ccc(Cl)cc2)c1=O	CYP2C19 inh 59
CCCCNC(=S)NNC(=O)CCn1nc(C)c(Br)c1C	none
O=C(c1cc(NC(=O)C23CC4CC(CC(C4)C2)C3)cc(NC(=O)C23CC4CC(CC(C4)C2)C3)c1)N1CCCCC1	Cav3 T inh -8 (no result: CYP2C19 activ, CYP2C19 inh, CYP2C9 activ, CYP2C9 inh)
C=CCOc1c(Cl)cc(CNc2ccc(C)c(Cl)c2)cc1OC	CYP2C9 inh 57.1
Cc1ccc(C(CC(=O)N2CCCC2)c2ccccc2)c(O)c1C (centres undefined)	CYP2C19 inh 96, CYP2C9 inh 96 (no result: Cav3 T inh)
COc1ccc(CCNC(=O)c2ccc(Cl)cc2Cl)cc1	CYP2C19 inh 89
Cc1ccc2[nH]c(=O)c(CN(Cc3ccco3)C(=O)c3cccs3)cc2c1	none (no result: CYP2C19 activ, CYP2C19 inh, CYP2C9 activ, CYP2C9 inh)
O=C(Nc1cc(S(=O)(=O)N2CCCC2)ccc1Cl)C1=COCCO1	CYP2C19 inh 52
COc1ccc(-n2nc(C(=O)Nc3ccc4c(c3)OCO4)c3ccccc3c2=O)c(OC)c1	none (no result: Cav3 T inh)
Cc1ccc(CSc2nc3c(c(N(C)C)n2)CCCC3)cc1	CYP2C19 inh 93, CYP2C9 inh 56
N#CC(c1cccc(Cl)c1)c1ccc2c(C(F)(F)F)cc(C(F)(F)F)nc2n1 (centres undefined)	CYP2C9 inh 78, Cav3 T inh -9.2
Cc1ccc(C(O)c2cccnc2)o1 (centres undefined)	none
CC1=CC(C)(C(Cl)Cl)C(C)=CC1=O (centres undefined)	none (no result: CYP2C19 activ, CYP2C19 inh, CYP2C9 activ, CYP2C9 inh)
CC(=O)Nc1ccc(NC(=O)C(C)OC(=O)CCC(=O)c2ccc(F)cc2)cc1 (centres undefined)	CYP2C19 inh 71.5, CYP2C9 inh 69.1
COc1ccc(N2CC(O)=C(c3n(C)c4ccccc4[n+]3C)C2=N)cc1	none
O=C(Nc1cccc2ccccc12)N1CCOCC1	none
Cc1ccc(N(CN2C(=O)NC(C)(C)C2=O)CN2C(=O)NC(C)(C)C2=O)cc1	CYP2C19 inh 51
CC(=O)Nc1ccc(S(=O)(=O)Nc2c(C)nn(-c3ccccc3)c2C)cc1	none
O=C(Nc1ccc(F)cc1F)c1ccc(-n2cncn2)nc1	CYP2C19 inh 99.5, CYP2C9 inh 76.4 (no result: Cav3 T inh)
C/C(Cl)=C/Cn1c(=O)c2c(nc(Br)n2Cc2ccccc2)n(C)c1=O	none
CCC(=O)N1CCN(c2ccc(NC(=O)c3ccc(-c4ccccc4)cc3)cc2)CC1	none (no result: Cav3 T inh)
Cc1ccc(S(=O)(=O)NCc2ccco2)c(C)c1C	CYP2C19 inh 56, CYP2C9 activ 3.5
COc1ccc(S(=O)(=O)NC2CCCC2)cc1Br	CYP2C19 inh 97, CYP2C9 activ 2.4
COCCn1nnnc1C(c1ccccn1)N1CCN(c2cccc(C)c2C)CC1 (centres undefined)	none (no result: CYP2C19 activ, CYP2C19 inh, CYP2C9 activ, CYP2C9 inh)
COc1ccccc1N(C(=O)c1snc(C(N)=O)c1N)C(C(=O)NCCC(C)C)c1ccco1 (centres undefined)	none
O=S(=O)(c1ccc(Br)s1)N1CCCCC1	CYP2C19 inh 72.6
O=C(CN1C(=O)C2C3C=CC(C3)C2C1=O)N1CC=C(c2ccccc2)CC1 (centres undefined)	none
O=C(CCCN1CCC(c2ccccc2)C1)c1ccc2c(c1)OCCO2 (centres undefined)	CYP2C19 inh 72.2
CCN(CC)S(=O)(=O)c1ccc(NC(=O)C(C)N(c2ccccc2)S(C)(=O)=O)cc1 (centres undefined)	none (no result: CYP2C19 activ, CYP2C19 inh, CYP2C9 activ, CYP2C9 inh)
O=C(NC1CC1)c1cc(Cl)ccc1[N+](=O)[O-]	none
CCCCC(=O)Nc1cccc(-c2nc3ncccc3o2)c1	none
O=C(CN1C(=O)CC(c2ccco2)Sc2ccccc21)Nc1ccccc1F (centres undefined)	none (no result: CYP2C19 activ, CYP2C19 inh, CYP2C9 activ, CYP2C9 inh)
CCOC(=O)c1[nH]c(=O)[nH]c1COC(=O)c1cc2ccccc2o1	CYP2C9 inh 57
COc1cc(CC(=O)Nc2ccc(S(=O)(=O)Nc3ncccn3)cc2)cc(OC)c1OC	none
CN(C)CCNc1oc(-c2ccccc2F)nc1C#N	none
Cc1ccc(N(C(=O)CCC(=O)Nc2cc(C)on2)C(C(=O)NC2CCCC2)c2cccs2)cc1 (centres undefined)	CYP2C19 inh 94.6, CYP2C9 inh 89.0
CCOC(=O)c1ccc(NC(=O)CSc2nc(NC(=O)c3ccccc3)c3c(C)c(C)oc3n2)cc1	CYP2C19 inh 60, CYP2C9 inh 76
Cc1nn(C(=O)Cn2ccc([N+](=O)[O-])n2)c(C)c1Br	none
CCN(CC)CCCN(Cc1cc2cc(OC)ccc2[nH]c1=O)C(=O)Nc1ccc(F)cc1	CYP2C19 inh 62.3, CYP2C9 inh 84.4 (no result: Cav3 T inh)
Cc1ccc(/C=C/C(=O)O)cc1S(=O)(=O)N(CCO)CCO	none (no result: CYP2C19 activ, CYP2C19 inh, CYP2C9 activ, CYP2C9 inh)
COCCNC(=O)C(c1cccs1)N(C(=O)Cn1nnc2ccccc21)c1ccc(OC)cc1 (centres undefined)	none (no result: CYP2C19 activ, CYP2C19 inh, CYP2C9 activ, CYP2C9 inh)
O=C1c2ccccc2NC(c2cccc(Cl)c2)N1N=C1CCCCCC1 (centres undefined)	Cav3 T inh -3.9
COC(=O)c1ccccc1NC(=S)NC(=O)c1ccccc1	CYP2C19 inh 56
O=C(Nc1c(F)cccc1F)c1ccc(-n2cncn2)nc1	CYP2C19 inh 93.0
Cc1ccc(C)c(N2CCN(C(=O)C3CCCN(S(=O)(=O)c4cnc[nH]4)C3)CC2)c1 (centres undefined)	none
O=C(Nc1ccccc1Cl)c1cc(S(=O)(=O)N2CCCCC2)ccc1N1CCOCC1	Cav3 T inh -6.3
COC(=O)CCCNC(=O)OCc1ccc([N+](=O)[O-])cc1	none
CS(=O)(=O)c1nc(-c2ccc(Br)cc2)cc(-c2ccccc2)c1C#N	CYP2C19 inh 57, CYP2C9 inh 73
CC(C)(C)c1csc(NC(=O)c2ccc3nccnc3c2)n1	none
